Source: PubChem BioAssay AID1986 (Sanford-Burnham Center for Chemical Genomics, 2009)
About 890 (0.31%) of roughly 290,000 compounds were called active. Cut-off read from the data, not from the text of the source: active = inhibition mostly above about 52% (no sharp cut-off); inactive = mostly below about 76%. This excerpt belongs to a sample that is enriched for actives.

Test: inhibitors of HIV fusion peptide binding, primary screen, biochemical, uHTS, fluorescence dequenching (AID 1986)
Conditions: cell-free peptide binding, 30 min, stronger effect = higher value
[1] = measured here: repeat confirmation average inhibition, at 18.6 µM

COc1cc(/C=C(\C#N)C(=O)NCC2CCCO2)ccc1OC(C)C (stereo unspecified)
inhibition (at 20 µM): -1.4% (inactive)

Cc1cc(Cc2ccc(N)c(C)c2)ccc1N
inhibition (at 20 µM): -1.4% (inactive)

Cc1cc[n+](-c2[nH]c(=O)sc2/C=N/NC([S-])=Nc2ccccc2)cc1C
inhibition (at 20 µM): 36% (inactive)

CCOC(=O)CC1C(=O)NCCN1c1nc2c(C)cccn2c(=O)c1/C=C1\SC(=S)N(C(C)CC)C1=O (stereo unspecified)
inhibition (at 20 µM): 137% (inactive)

N=C1/C(=C\c2ccc(SCc3ccco3)o2)C(=O)N=C2SC=NN12
inhibition (at 20 µM): 100% (inactive) | inhibition [1]: 7.1%

CC(C)CC(C(=O)Nc1oc(-c2ccco2)c(-c2ccco2)c1C#N)N1C(=O)c2ccccc2C1=O (stereo unspecified)
inhibition (at 20 µM): -0.7% (inactive)

CCCCCCCCn1ccc(=N)cc1
inhibition (at 20 µM): -1.2% (inactive)

Cc1nn(-c2ccccc2)c(Cl)c1/C=N/Nc1ccc(S(=O)(=O)Nc2ccccc2C(=O)O)cc1[N+](=O)[O-]
inhibition (at 20 µM): 73% (active)

O=C(O)c1cc(N2CCOCC2)nc2ccccc12
inhibition (at 20 µM): 0.2% (inactive)

Oc1ccccc1/C=N/n1c(-c2ccccc2)n[nH]c1=S
inhibition (at 20 µM): 0.3% (inactive)

CC(=O)C1=C(c2ccccc2)NC(=O)NC1c1cccs1 (stereo unspecified)
inhibition (at 20 µM): 0.1% (inactive)

NC(=O)C1=C[C@H](c2ccc(C(F)(F)F)cc2)C[C@H](OCCCCO)O1
inhibition (at 20 µM): -0.7% (inactive)

O=C(NC(=S)Nc1ccccc1[N+](=O)[O-])c1ccccc1
inhibition (at 20 µM): -2.2% (inactive)

COc1ccccc1N1C(=O)c2cccc3c(N(C)CCO)ccc(c23)C1=O
inhibition (at 20 µM): 64% (active) | inhibition [1]: 61.6%

N#Cc1c(N)sc(=S)c2c1CCCCC2
inhibition (at 20 µM): 50% (active)

O=C(CCCN1C(=O)/C(=C/c2ccco2)SC1=S)Nc1ccccc1C(=O)O
inhibition (at 20 µM): 67.2% (inactive) | inhibition [1]: 29.8%

c1ccc(C2=Nc3c(ccc4ccccc34)C(c3ccncc3)=NN2)cc1
inhibition (at 20 µM): -3% (inactive)

Cc1c(O)c2c3c(cccc3c1O)C(=O)N(c1ccccc1)C2=O
inhibition (at 20 µM): 57.9% (active) | inhibition [1]: 55.3%

COc1ccccc1C(C)NC(=O)CCOc1cccc(C)c1 (stereo unspecified)
inhibition (at 20 µM): -1.1% (inactive)

Cc1cccc(CN2CCN(c3nc4nonc4nc3NC3CC3)CC2)c1
inhibition (at 20 µM): 6.4% (inactive)

CCc1nnc(NC(=O)C2Cc3ccccc3C(=O)O2)s1 (stereo unspecified)
inhibition (at 20 µM): -3.6% (inactive)

Cc1cc(OCC(=O)NC(Cc2ccc(Cl)cc2)C(=O)O)c2c(C)cc(=O)oc2c1 (stereo unspecified)
inhibition (at 20 µM): 4.4% (inactive)

CCCn1cc(CN2CCC(Cc3cccc(F)c3)(C(=O)OCC)CC2)c(C)n1
inhibition (at 20 µM): -3.2% (inactive)

Cc1cc(-c2ccccc2)nc(SCc2ccc(C(=O)O)o2)n1
inhibition (at 20 µM): 1.6% (inactive)

O=C(NC(c1ccccc1)c1cc(Cl)c2cccnc2c1O)c1cccnc1 (stereo unspecified)
inhibition (at 20 µM): 0.8% (inactive)

COC(=O)c1cc(OC)c(OC)cc1NC(=O)c1csc(C)c1
inhibition (at 20 µM): -1.1% (inactive)

COC(=O)CCCC1=CC2=CC(=O)C(C)(OC(=O)C3CCCC3)C(=O)C2=CO1 (stereo unspecified)
inhibition (at 20 µM): 52.5% (inactive) | inhibition [1]: 24.7%

COc1ccc(NC(=O)CSc2ccc3c4c(cccc24)C(=O)c2ccccc2-3)cc1
inhibition (at 20 µM): 77% (active) | inhibition [1]: 96.6%

NC1=NC(=O)/C(=C\c2cc([N+](=O)[O-])ccc2Cl)S1
inhibition (at 20 µM): -3.5% (inactive)

CCC1C/C(=C/c2ccco2)C(=O)/C(=C/c2ccco2)C1 (stereo unspecified)
inhibition (at 20 µM): 68.9% (inactive) | inhibition [1]: 0.1%

CCOc1ccc(/C=C2\SC(=S)N(C(C(=O)O)c3ccccc3)C2=O)cc1OC (stereo unspecified)
inhibition (at 20 µM): 12.1% (inactive)

Cc1ccc(C)c(C(=O)CSc2nc3ccccc3c(=O)[nH]2)c1
inhibition (at 20 µM): 1.9% (inactive)

COc1ccc(/C=C2\N=C(c3ccc(C)cc3)OC2=O)cc1
inhibition (at 20 µM): 1.1% (inactive)

S=C(NCCc1ccccc1)NC1CC2CCC(C1)N2Cc1ccccc1 (stereo unspecified)
inhibition (at 20 µM): -0.5% (inactive)

COC(=O)Cn1cc(/C=C/c2cc[n+](C)cc2)c2ccccc21
inhibition (at 20 µM): 115% (active) | inhibition [1]: 96.1%

COc1cc(/C=C2\C(=N)N3N=C(S(=O)(=O)CC(C)C)SC3=NC2=O)ccc1OC(=O)c1ccco1
inhibition (at 20 µM): 70.2% (active)

C=CCn1c(C)c(/C=C/c2cc[n+](C)cc2)c2ccccc21
inhibition (at 20 µM): 103% (active) | inhibition [1]: 81%

O=C(c1sc2ccccc2c1Cl)N1CCN(CCc2ccccn2)CC1
inhibition (at 20 µM): -0.9% (inactive)

Nc1ccc2nc3c(=O)n(C4CCCCC4)c(=O)[nH]c3nc2c1
inhibition (at 20 µM): 146% (inactive)

COc1ccccc1S(=O)(=O)Cc1ccc(C(=O)NCc2ccco2)o1
inhibition (at 20 µM): 1.6% (inactive)

Cc1cnc(C(=O)OCc2csc(CC(=O)Nc3ccccc3C)n2)cn1
inhibition (at 20 µM): 1.8% (inactive)

CN(C)/N=C/c1c(O)ccc2ccccc12
inhibition (at 20 µM): -5.1% (inactive)

O=C(CSc1nnc(SCc2ccccc2)s1)N/N=C/C=C/c1ccco1
inhibition (at 20 µM): 33.4% (inactive)

CCOC(=O)Cn1c(=N)n(CCOc2ccc(F)cc2)c2ccccc21
inhibition (at 20 µM): 0% (inactive)

CCCCC1=CC2=CC(=O)C(C)(OC(=O)C3CCCC3)C(=O)C2=CO1 (stereo unspecified)
inhibition (at 20 µM): 68.3% (active)

CC(C)N(C(=O)Cn1cc(S(=O)(=O)CC(=O)NC2CCCCC2)c2ccccc21)C(C)C
inhibition (at 20 µM): -0.7% (inactive)

CCOC(=O)N1CCN(C(=O)c2cc3c(=O)n4cccc(C)c4nc3s2)CC1
inhibition (at 20 µM): 1.5% (inactive)

CCc1ccc2[nH]c3nc(SCc4nnc(-c5ccc(C)cc5)o4)nnc3c2c1
inhibition (at 20 µM): 1.4% (inactive)

O=C(NCCCn1ccnc1)C(=O)Nc1ccccc1
inhibition (at 20 µM): 0.2% (inactive)

COc1ccc(OCC(=O)Nc2ccncc2)cc1
inhibition (at 20 µM): 1.1% (inactive)

Cc1c(C(=O)O)c(=O)n(-c2ccccc2)n1-c1ccccc1
inhibition (at 20 µM): 1.2% (inactive)

O=C1/C(=C/c2cccnc2)Sc2ccccc21
inhibition (at 20 µM): 9.2% (inactive)

CCN(CC)C(=O)Cn1cc(S(=O)(=O)CC(=O)Nc2ccccc2C)c2ccccc21
inhibition (at 20 µM): 1.2% (inactive)

N#Cc1c2nc3ccccc3nc2n2cc(NC(=O)c3ccc(F)cc3)ccc12
inhibition (at 20 µM): 76.7% (inactive) | inhibition [1]: -2.2%

COc1cc(/C=C2/SC(=O)NC2=O)ccc1Oc1ccc([N+](=O)[O-])cc1[N+](=O)[O-]
inhibition (at 20 µM): 74.1% (inactive) | inhibition [1]: 9.9%

Oc1ccc2ccccc2c1C=Nc1ccccc1Br
inhibition (at 20 µM): 0.3% (inactive)

Cc1ccc(C(=O)/C=C/c2ccc(-c3ccccc3[N+](=O)[O-])o2)cc1
inhibition (at 20 µM): 35.4% (inactive)

Cc1cc(/C=C2/C(=O)N(C)C(=S)N2C)ccc1N1CCCC1
inhibition (at 20 µM): 54.2% (active)

CNC(=O)c1c(C)[nH]c(=S)c(C#N)c1-c1ccco1
inhibition (at 20 µM): 4.3% (inactive)

COC(=O)c1cnn(-c2ccc(F)cc2F)c1/C=N/NC(N)=S
inhibition (at 20 µM): -1.1% (inactive)
